# IDE act: human IDE activators in live cells, primary screen, fluorescence polarization, HEK cells, FAbeta-B substrate. 0.073% of 340,000 active. FAbeta-B cleavage; 0% vehicle, 100% cell-free pure enzyme wells. AID 493087, 2011. Insulin-degrading enzyme (Homo sapiens), P14735. activation, % at 5.96 µM;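 active means activation above the mean of all tested compounds plus 3 SD, set per screening campaign, cut at about 17% in these data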
# NOD2 RIPK2 PPI: NOD2-RIPK2 binding disruptors in cells, primary screen, fluorescence, CHO cells, BLA complementation; Receptor-interacting serine/threonine-protein kinase 2 (Homo sapiens), O43353; CCF4 ratio; inhibition, % at 4.98 µM; 0.38% of 360,000 active; AID 624267, 2012; in the data active means inhibition above about 21%
# Target sequence (O43353 whole entry, looked up): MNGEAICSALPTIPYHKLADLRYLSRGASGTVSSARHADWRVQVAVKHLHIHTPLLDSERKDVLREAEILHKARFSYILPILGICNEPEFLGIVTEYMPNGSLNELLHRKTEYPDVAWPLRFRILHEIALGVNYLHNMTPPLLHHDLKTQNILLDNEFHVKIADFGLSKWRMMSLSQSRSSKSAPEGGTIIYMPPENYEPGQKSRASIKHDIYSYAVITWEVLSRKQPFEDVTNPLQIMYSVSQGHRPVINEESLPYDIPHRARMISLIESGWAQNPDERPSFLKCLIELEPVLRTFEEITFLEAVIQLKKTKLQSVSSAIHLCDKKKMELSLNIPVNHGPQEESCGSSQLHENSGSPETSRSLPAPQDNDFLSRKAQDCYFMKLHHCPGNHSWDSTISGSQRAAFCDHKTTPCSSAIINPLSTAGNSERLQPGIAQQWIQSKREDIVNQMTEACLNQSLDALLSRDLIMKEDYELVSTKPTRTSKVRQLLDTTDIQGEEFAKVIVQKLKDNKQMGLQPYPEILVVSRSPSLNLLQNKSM
# TLR4 MyD88 comp: inhibitors of TLR4-MyD88 association in cells, primary screen, cell-based, HeLa CL3-4, BLA complementation, FRET ratio; HeLa CL3-4 TLR4/MyD88 BLA complementation; Toll-like receptor 4 (Homo sapiens) + Myeloid differentiation primary response protein …; AID 861, 2007; 0.18% of 200,000 active; inhibition, % at 8.4 µM; in the data active means inhibition above about 25%
# IDE cell inh: human IDE inhibitors in live cells, primary screen, fluorescence polarization, HEK cells, FAbetaB substrate. Insulin-degrading enzyme (Homo sapiens), P14735. FAbetaB cleavage. inhibition, % at 5.59 µM. 0.41% of 320,000 active. AID 434962, 2010;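 active means percent inhibition above the average of all tested compounds plus 3 SD, set per screening campaign, cut at about 16% in these data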;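 further: IDE supplied by intact live HEK cells; FP after avidin binding of uncleaved biotin substrate so inhibition keeps polarization high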
# TLR9-MyD88 block: inhibitors of TLR9-MyD88 association in cells, primary screen, cell-based, CHO, BLA complementation, fluorescence | AID 504734, 2011 | 0.21% of 340,000 active | CCF4 FRET ratio | inhibition, % at 4.98 µM | Toll-like receptor 9 (Homo sapiens) + Myeloid differentiation primary response protein …;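 active means inhibition above the mean over all tested compounds plus 3 SD, cut at about 21% in these data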
# IDE inh confirm: human IDE inhibitors in live cells, confirmation, fluorescence polarization, HEK cells, FAbetaB substrate | shares compounds with IDE cell inh | FAbetaB cleavage | inhibition, % at 5.59 µM | 51% of 1,200 active;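 active means mean inhibition across triplicate wells above the cutoff set by the earlier primary insulin-degrading enzyme screen, cut at about 16% in these data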
# HEK293 tox: cytotoxicity in HEK cells, cytotoxicity control for IDE inhibitor project, cell-based, luminescence; shares compounds with IDE cell inh; HEK293 cytotoxicity, ATP luminescence; inhibition, % at 5.59 µM; 28% of 1,200 active; AID 449730, 2010; in the data active means inhibition above about 22%
# FP fluor counter: fluorescent or optically active artefacts, dose response, artefact control for IDE inhibitor project, biochemical, fluorescence polarization. shares compounds with IDE cell inh. FP counterscreen for fluorescent artifacts, IDE probe project. IC50, µM. 30 tested, under 10 active. AID 588718, 2011; call rule not given here
# Numbers stand for hits; n = inactive; x = not tested or not shown. Most compounds without a hit are left out; they make up all but 0.87% or so of the library.
SMILES,IDE act,NOD2 RIPK2 PPI,TLR4 MyD88 comp,IDE cell inh,TLR9-MyD88 block,IDE inh confirm,HEK293 tox,others
Cc1cc(C)nc(SCc2ccc(C(=O)N/N=C/C3CCCCC3)cc2)n1,n,n,n,n,n,x,x,
COc1cc(/C=N\NC(=O)c2ccc(-c3ccccc3)cc2)cc(Br)c1O,n,n,x,21.2,n,n,n,
O=C(O)c1ccccc1NS(=O)(=O)c1cccc(-n2sc3ccccc3c2=O)c1,n,n,x,90.2,n,73.0,n,
CC1=CC2=NC(=O)/C(=C/c3coc4ccc(Cl)cc4c3=O)C(=N)N2O1,n,n,x,61.8,n,97.0,n,
C=CCn1cc(/C=C/c2cc[n+](C)cc2)c2ccccc21,n,n,x,21.8,n,66.7,84.7,
CCCc1cc(=O)oc2c3c(cc(OCC(=O)NCc4ccncc4)c12)OC(C)(C)CC3,n,n,x,23,n,n,25,
CC(=O)Nc1ccc(S(=O)(=O)N2CCN(c3ncccn3)CC2)cc1,n,n,x,n,n,x,x,
Cc1cc(/C=C2\SC(=S)NC2=O)cc(C)c1O,n,n,x,16,n,31,n,
O=C(CCC1N=C2c3ccccc3N=C(SCc3ccccc3Cl)N2C1=O)NCc1ccco1 (configuration not stated),n,n,n,21.2,n,n,n,
CC1CN(C(=O)COC(=O)/C=C/c2cccc([N+](=O)[O-])c2)CC(C)O1 (configuration not stated),n,n,x,n,n,x,x,
COc1ccc(-c2nc(CS(=O)CC(=O)N3CCN(C)CC3)c(C)o2)cc1 (configuration not stated),n,n,x,n,n,x,x,
CCCCCC(=O)Nc1ccc2ccccc2c1,n,n,n,n,n,x,x,
Cc1cc2nc(-c3ccc(SCc4ccc(C#N)cc4)nc3)[nH]c2cc1C,n,n,n,17,n,n,n,
O=C(C1CC1)N1CCN(c2ccnc3cc(Cl)ccc23)CC1,n,n,n,21.6,n,16.4,n,FP fluor counter=n
S=c1[nH]nc(COc2ccccc2)n1/N=C/c1ccc(Cl)cc1,n,n,x,x,n,x,x,
CCC(=O)NC(c1ccc(C)cc1)c1cc([N+](=O)[O-])c2cccnc2c1O (configuration not stated),n,n,n,33,n,n,39,
COc1ccc2nc3sc(C(=O)NCCCN4CCc5ccccc5C4)cc3cc2c1,n,n,n,19.7,n,n,n,
O=C1c2ccccc2C(=O)N1CC1CCCO1 (configuration not stated),n,n,n,n,n,x,x,
CC(=O)c1ccc2cc3c(cc2c1)OCO3,x,n,x,x,n,x,x,
CCOC(=O)[C@]12CCC=C1N(Cc1ccccc1)C(=O)[C@H](CC(=O)N1CCN(C(=O)c3ccco3)CC1)C2,x,n,x,x,x,x,x,
S=c1[nH]nc(-c2cc(-c3ccccn3)nc3ccccc23)o1,n,n,x,n,n,x,x,
N#Cc1cc(C(=O)c2cc(F)ccc2O)cn(-c2nccs2)c1=O,n,n,n,33,n,67,n,
Cc1ccc(C(=O)CSc2nc(-c3ccccc3)ccc2C#N)cc1,n,n,n,n,n,x,x,
CCS(=O)(=O)c1ccc(O)c(NC(=O)c2cc(-c3ccccn3)nc3ccccc23)c1,n,n,x,n,n,x,x,
COc1ccc(/C=C2\C(=O)NC(=S)N2C(=O)c2ccc(F)cc2)cc1,n,n,n,37,n,59,n,
SMILES,IDE act,NOD2 RIPK2 PPI,TLR4 MyD88 comp,IDE cell inh,TLR9-MyD88 block,IDE inh confirm,HEK293 tox,others
COc1ccc(/C=c2\s/c(=C/C(=O)c3ccc(C)cc3)[nH]c2=O)c(OC)c1,n,n,n,88,n,112,n,
O=C(COc1cccc2ccccc12)N1CCN(c2ccccn2)CC1,n,n,n,n,n,x,x,
NC(=S)N/N=C\c1ccc(-c2cccc(Cl)c2Cl)o1,n,n,n,26.6,n,n,28.5,
Cc1ccc(CS(=O)(=O)c2cn(CC(=O)N3CCOCC3)c3ccccc23)cc1,n,n,x,n,n,x,x,
Cc1ccc(NC(=O)CN2CCN(CCN=CC3=C(O)CC(c4ccc(C)cc4)CC3=O)CC2)cc1 (configuration not stated),n,n,n,n,n,x,x,
CC(C)(C)c1ccc(C(=O)Nc2cccc(S(=O)(=O)NC3=NCCC3)c2)cc1,n,n,x,n,n,x,x,
CCOCCCNC(=S)N(CCCN(C)C)Cc1cc2cc3c(cc2[nH]c1=O)OCCO3,n,n,x,n,n,x,x,
COc1ccc(NC(=O)c2cc3c(Cl)nc4ccccc4c3s2)cc1OC,n,n,n,19.5,n,n,n,
CCN1C(=O)c2cccc3c(S(=O)(=O)N(C)C)ccc1c23,x,n,x,x,n,x,x,
COC(=O)C1=CN(c2ccc(N3CCOCC3)cc2)C(N)=C(C#N)C1c1cccc(OC)c1OC (configuration not stated),x,n,x,x,x,x,x,
COc1ccc(N2CCN(C(=O)COC(=O)c3ccc(OC(F)F)cc3)CC2)cc1,n,n,x,n,n,x,x,
C=CCn1c(NCc2cc(Cl)ccc2O)nc2ccccc21,n,n,x,n,n,x,x,
COc1cc(OC)c(OC)cc1/C=N/Nc1ncnc2c1[nH]c1ccccc12,n,n,n,n,n,x,x,
Cc1ccc(C(=O)N/N=C/c2c(O)ccc3ccccc23)cn1,n,n,x,64.2,n,104.7,95.5,
CCOc1ccc(CN(C)C(=O)CNC(=O)c2ccc3ccccc3c2)cc1OC,n,n,x,16.8,n,n,n,
CN(Cc1ccccc1)C(=O)CSc1nc2cc(C(=O)N3CCC(C(N)=O)CC3)ccc2c(=O)n1-c1ccccc1,x,x,x,n,x,x,x,
Cc1cc2nc(-c3ccc(SCC(=O)Nc4ccc(S(=O)(=O)N5CCCC5)cc4)nc3)[nH]c2cc1C,n,n,n,17,n,n,n,
CC(=O)c1sc(N/N=C\c2cccc(Br)c2)nc1C,n,n,n,40,n,106,n,
CN(CC(=O)Nc1ccc2c(c1)CCC2)CC(=O)Nc1ccccc1Br,n,n,n,18.7,n,n,n,
CNc1ncnc2sc(-c3ccccc3)cc12,n,n,n,n,n,x,x,
Oc1sc(C=Nc2ccc(F)cc2)c2ccccc12,n,n,n,17.9,n,34.3,n,
CC(C)N(C(=S)Nc1ccc(S(=O)(=O)N2CCOCC2)cc1)c1ccccc1,x,n,x,n,x,x,x,
CCNc1c2c3c(cccc3n(C)c1=O)C(=O)c1ccccc1-2,x,x,n,62,x,26,n,
COc1ccccc1N1CCN(C(=O)c2cc(N3C(=O)C4C5CCC(C5)C4C3=O)ccc2Cl)CC1 (configuration not stated),n,n,n,31.0,n,21.0,n,
COc1cc(/C=C2/SC(=S)N(Cc3ccccc3)C2=O)ccc1OCC(=O)O,n,n,x,n,n,x,x,
Cc1cc(CSc2ccccc2)ccc1NC(=O)c1ccc(CN2CCOCC2)cc1,n,n,n,25.1,n,n,75.4,

# Screening data (PubChem BioAssay)
